# The list is not random: actives were taken first. Their share in the collection is about 9%.
# 12-LOX inh – Primary qHTS assay for inhibitors of human arachidonate 12S-lipoxygenase (ALOX12): Round 2 | Potency, µM (titrated, usually from 108 µM), inactives show at the highest dose activity change, negative = inhibition, actives largely listed as inhibitors | Polyunsaturated fatty acid lipoxygenase ALOX12 (Homo sapiens), P18054 | purified 12hLO, xylenol orange hydroperoxide absorbance | actives 1.1% (n = 580,000); further: on the % scale 0 is the no-effect control and ±100 the full control effect
#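 Purified human 12hLO (150 nM final) in 25 mM Hepes, 0.01% Triton X-100, pH 7.0 was preincubated 15 min at room temperature with compound. Then 40 uM arachidonic acid was added, 30 min. Hydroperoxide was read by Fe-XO absorbance ratio 573/405 nm.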
# HP1b chromo inh – HTS for Inhibitors of HP1-beta Chromodomain Interactions with Methylated Histone Tails. Potency, µM (top dose mostly 114 µM), without a hit: at the top dose activity change, negative = inhibition, hits mostly inhibitors. AID 540317, 2011. AlphaScreen HP1-beta / biotin-H3K9me3 peptide binding. actives 0.56% (n = 390,000); further: nearly all actives have a fitted effect of over 70% in size
#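 AlphaScreen: HP1-beta (50 nM) preformed 30 min with biotin-H3(1-18)K9me3 peptide (50 nM) in PBS pH 7.4, 0.01% Tween-20. Compound added for 30 min at RT, then streptavidin donor/nickel chelate acceptor beads (10 ug/mL) for 30 min.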
# PLK1 PBD block – qHTS for Inhibitors of PLK1-PDB (polo-like kinase 1 - polo-box domain): Primary Screen | actives 2.8% (n = 360,000) | Potency, µM, inactives show max response, negative = inhibition, actives largely listed as inhibitors | Plk1 PBD binding of FITC phosphopeptide, fluorescence polarization | Serine/threonine-protein kinase PLK1 (Homo sapiens), P53350; further: series mostly up to about 57 µM; on the % scale 0 is the no-effect control and ±100 the full control effect; nearly all actives have a fitted effect of over 65% in size
# JMJD2A Tudor – qHTS Assay for Inhibitors of JMJD2A-Tudor Domain. Lysine-specific demethylase 4A (Homo sapiens), O75164. AlphaScreen JMJD2A-Tudor / H3K4me3 peptide binding. Potency, µM (top dose mostly 114 µM), without a hit: at the highest dose activity change, negative = inhibition, usual class: inhibitors. actives 4.4% (n = 390,000); further: on the % scale 0 is the no-effect control and ±100 the full control effect; nearly all actives have a fitted effect of over 50% in size
# BAZ2B inh – qHTS Assay for Inhibitors of BAZ2B; Bromodomain adjacent to zinc finger domain protein 2B (Homo sapiens), Q9UIF8; AlphaScreen BAZ2B-H3K14Ac peptide displacement; Potency, µM (series often up to 114 µM), for the others: at the highest dose activity change, negative = inhibition, usual class: inhibitors; actives 4.4% (n = 360,000); further: on the % scale 0 is the no-effect control and ±100 the full control effect; nearly all actives have a fitted effect of over 60% in size
#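 AlphaScreen displacement: compounds (up to 110uM) incubated 30 min at room temperature with a preformed 50 nM BAZ2B/50 nM biotinylated H3K14Ac peptide complex in PBS pH 7.4 with Tween-20. Donor and acceptor beads at 10 ug/mL final added, 20 min light-protected before reading.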
# G9a block – qHTS Assay for Inhibitors of Histone Lysine Methyltransferase G9a. G9a H3K9 monomethylation, AlphaScreen, 2 h. actives 8.8% (n = 350,000). Potency, µM (doses to about 102 µM), for inactives: at the highest dose activity, negative = inhibition, hits mostly inhibitors. Histone-lysine N-methyltransferase EHMT2 (Homo sapiens), Q96KQ7; further: on the % scale 0 is the no-effect control and ±100 the full control effect; nearly all actives have a fitted effect of over 75% in size
#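 Compounds were preincubated with 20 nM G9a for 15 min, after which biotinylated H3K9 peptide (500 nM) and SAM (20 uM) started a 2 h room-temperature reaction. Monomethylated product was quantified by antibody-based AlphaScreen chemiluminescence.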
# * hit, by the source's call; i = inactive; ? = inconclusive; · = not tested or not shown; [ ] = dose if it differs, or a comment. The call rests on the fitted dose curve; in most records, active means well fitted curve in the direction sought with a large enough effect; inconclusive means small, poorly fitted or top-dose-only effect, or another doubt; inactive means no such curve, though single readings can be large; an effect the other way counts as inactive or inconclusive. Potency means the concentration at half of the fitted maximal effect.
SMILES,12-LOX inh,HP1b chromo inh,PLK1 PBD block,JMJD2A Tudor,BAZ2B inh,G9a block
NS(=O)(=O)c1ccc(NC(=O)Cc2cccs2)cc1,9%,4%,1%,-7%,2%,-5%[59 µM]
C=CCn1c(N2C(=O)CC(Cc3ccccc3)C2=O)nc2ccccc21 (stereo not drawn),0%,42%,1%,-6%,10%,19%[12.7 µM]
O=S(=O)(Cc1ccc(Cl)cc1)Nc1ccc2c(c1)OCO2,1%[57.4 µM],15%,-2%,-34%,-2%,-1%
C=CCn1c(SCC(=O)c2ccc(F)cc2)nnc1-c1ccc2c(c1)OCO2,-2%,37%,-14%,-21%,-13%,-8%[59 µM]
COc1ccc(F)cc1CN1CCN(CC(=O)N2CCc3ccccc32)CC1,-2%,3%,3%,-1%,-5%,27%
CCOc1ccc(C2C(C#N)=C(N)N(c3sc4c(c3C#N)CCCC4)C3=C2C(=O)CCC3)cc1 (stereo not drawn),34%,29%,0%,-22%,-5%,-10%[59 µM]
O=C(CCS(=O)(=O)c1nc(-c2cccs2)cc(C(F)(F)F)n1)Nc1cccc(O)c1,-19%,49%,·,-2%,-3%,?
CCOC(=O)C1=C(N)N(c2ccccc2Oc2ccccc2)C(=O)C1,10%,14%,-3%,-12%,9%,18%[59 µM]
CCOC(=O)N1CCN(c2cc(NCCC(=O)O)c3c4c(onc24)-c2ccccc2C3=O)CC1,·,-90%,22%,56µM*,28µM*,?
CCOC(=O)c1cnc(-n2cc(C)cn2)nc1NCc1ccc2c(c1)OCO2,8%,34%,1%,?,?,1%[12.7 µM]
O=C(O)c1cc([N+](=O)[O-])ccc1Nc1ccccc1,-3%,-11%,-5%,-17%,-17%,22%[59 µM]
O=C(CSc1ncn[nH]1)N1N=C2/C(=C/c3ccccc3)CCCC2C1c1ccccc1 (stereo not drawn),-21%,9%,-2%,?,-25%,11µM*
COc1ccc(CNCC(=O)Nc2cccc(S(N)(=O)=O)c2)cc1,?,7%,-1%,0.71µM*,56µM*,-142%[59 µM]
CN(C)c1cccc2c1C(=O)c1ccccc1C2=O,-17%,28µM*,-5%,45µM*,8.9µM*,11µM*
CCOC(=O)c1cnc2ccccc2c1N1CCC(O)CC1,-9%,·,·,·,·,·
Cc1cccc(C(=O)NC(=S)Nc2ccc(S(=O)(=O)N3CCN(C)CC3)cc2)c1,?,?,21µM*,?,?,?
Cc1ccc(OCCn2cc(C(=S)N3CCCC3)c3ccccc32)cc1C,?,-23%,3µM*,?,-25%,?
O=C1NC(Cc2ccccc2)C(=O)N1Cc1cc([N+](=O)[O-])cc2c1OCOC2 (stereo not drawn),-5%,27%,-15%,-7%,79µM*,3%
COc1ccc(-c2csc(NC(=O)CN3C(=O)NC4(CCCC4)C3=O)n2)c(OC)c1,-24%,0%,-4%,-30%,-4%,50µM*
O=C(CN1CCCC1)Nc1ccc(S(=O)(=O)N2CCCCC2)cc1,-7%,28%,-4%,-3%,3%,-8%[59 µM]
COc1cc2c(cc1OC)CN(Cc1ccc(F)cc1)CC2,?,-17%[57 µM],336%,3.2µM*,50µM*,?
COc1ccc(S(=O)(=O)CCC(=O)Nc2ccc(OC)cc2OC)cc1,?,23%,-25%,-9%,-14%,10µM*
CC1CC(C)C[N+](=C2C=C(N3CCCC3)CC(C)(C)C2)C1 (stereo not drawn),10%,?,-26%,18µM*,-17%,?
CCn1c(CNC(=O)c2ccccc2OC)nnc1SCC(=O)c1ccc(OC)cc1,2%,·,·,·,·,·
Cc1ccc(C(=O)NNC(=O)CSc2nnc3c(n2)[nH]c2ccc(F)cc23)cc1,?,-41%,?,20µM*,?,·
SMILES,12-LOX inh,HP1b chromo inh,PLK1 PBD block,JMJD2A Tudor,BAZ2B inh,G9a block
O=C(O)Cc1sc(=O)[nH]c1O,-3%,11%,-11%,-6%,·,·
CN1CCC(N(C)C(=O)Cc2ccccc2[N+](=O)[O-])CC1,-8%,1%,-5%,-12%,-18%,-17%
O=C(CN1CCN(CCN2C(=O)c3cccc4cccc(c34)C2=O)CC1)c1ccc(F)cc1,-18%,31%,-17%,-26%,-6%,1.6µM*
O=C(Nc1cccc(F)c1)c1cnc2c(c1)N(C(=O)CCc1ccccc1)CCC2,-5%[176 µM],·,·,·,·,·
COc1ccc2nc(N3CCCCC3)c(/C=C3\SC(=S)NC3=O)cc2c1,14%,?,?,28µM*,25µM*,11µM*
O=C(O)c1ccccc1NC(c1ccccc1)c1ccc2cccnc2c1O (stereo not drawn),18µM*,25µM*,0.6µM*,28µM*,·,·
COC(=O)c1ccc(COC(=O)c2cc3c(s2)CCC3)o1,8.9µM*,·,·,·,·,·
O=S1(=O)NC2c3ccccc3CC2O1 (stereo not drawn),-21%,46%,-17%,-16%,8%[57.1 µM],·
CC(=O)c1cccc(S(=O)(=O)NCCCN2CCOCC2)c1,?,9%,0%,-12%,12%,1.4µM*
COc1ccccc1C(=O)N/C(=C/c1ccc(Br)cc1)C(=O)N1CCCC1,-20%,-19%,27µM*,50µM*,-15%,14%
COc1ccc2[nH]c3c(=S)nc[nH]c3c2c1,?,-21%,-21%,1.6µM*,-31%,3.5µM*
CCOc1ccc(N2C(=O)CC(n3ccc(C)n3)C2=O)cc1 (stereo not drawn),-54%,40%,-1%,-7%,2%,-5%[59 µM]
CC(=O)NCCNC(=O)CCc1nc(-c2ccccc2)c(-c2ccccc2)o1,34%,·,·,·,·,·
CC(C)CNC(=O)COC(=O)c1n[nH]c2ccccc12,95%,23%,-3%,-4%,3%,-1%
O=c1cc(N2CCN(c3ccccc3)CC2)[nH]c(=O)n1C1CCCCC1,3%,23%,-8%,-9%,-5%,3%
O=C(c1ccc(F)cc1)N1CCC2(CC1)NC(=O)N(c1ccccc1Cl)N2,1.3µM*,·,·,·,·,·
CC1(C)CC(=O)C2=C(C1)N(c1cccc(O)c1)C1=C(C2)C(=O)CC(C)(C)C1,-15%,56%,-13%,8%,?,2.2µM*
CCCc1cc(=O)oc2c(CNc3ccc(OCC)cc3)c(O)ccc12,?,5%,-9%,?,?,40µM*
